For 33 compounds, Potency and outcome results are on record in PubChem BioAssay (NCATS).

Experiment [1] relates to MCC-13. Description: qHTS assay to identify novel small-molecules to repurpose for Merkel cell carcinoma treatment (AID 1296009). Note: nearly all actives have a fitted effect of over 60% in size. The conditions noted are these: MCC and control cell lines, CellTiter-Glo viability, 72 h; series mostly up to 46 µM. In a few lines: (§1)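 Cells were incubated with compound for 72 hr at 37 degree celsius before CellTiter-Glo addition. Luminescence was normalized with no-cell wells as full cytotoxicity and DMSO as baseline.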

The test system of experiment [2] is MKL-1. Described as above. The conditions noted are these: MCC and control cell lines, CellTiter-Glo viability, 72 h; series mostly up to 46 µM. A digest of the protocol:
as §1
(In general: ATP-based viability assays read luminescence as a measure of living cells.)

Experiment [3] has as its system MKL-2. The experiment is described as above. The note with it: MCC and control cell lines, CellTiter-Glo viability, 72 h; series mostly up to 46 µM. A digest of the protocol: as §1
Experiment [4] concerns UISO. Described as above. The conditions noted are these: MCC and control cell lines, CellTiter-Glo viability, 72 h; series mostly up to 46 µM. In a few lines:
as §1

The subject of experiment [5] is WaGa. Described as above. The conditions noted are these: MCC and control cell lines, CellTiter-Glo viability, 72 h; series mostly up to 46 µM. In a few lines: as §1
For experiment [6], the system named is NIH3T3. The experiment is described as above. The conditions noted are these: MCC and control cell lines, CellTiter-Glo viability, 72 h; series mostly up to 44.8 µM. In a few lines: as §1
The subject of experiment [7] is C33A. Description: Primary qHTS to identify gynecologic anti-cancer compounds using libraries of approved drugs and bioactive compounds (AID 1345084). Note: nearly all actives have a fitted effect of over 55% in size. The conditions noted are these: Gynecologic cancer cell panel viability, ATPlite luminescence, 48 h; series mostly up to 57.5 µM. In a few lines:
(§2)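 48 h compound exposure at 37 C, 5% CO2; five-point qHTS. ATPlite luminescence readout of cell ATP.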
A general note: In qHTS, concentration-response curves come from the screen itself.

Experiment [8] deals with CAOV3. The description is as above. The note with it: Gynecologic cancer cell panel viability, ATPlite luminescence, 48 h; series mostly up to 57.5 µM. In a few lines:
as §2

For experiment [9], the system named is MCC-26. Description: qHTS assay to identify novel small-molecules to repurpose for Merkel cell carcinoma treatment (AID 1296009). Note: nearly all actives have a fitted effect of over 60% in size. The note with it: MCC and control cell lines, CellTiter-Glo viability, 72 h; series mostly up to 46 µM. In a few lines: as §1

Where “and” joins values, the source holds several entries; their conditions need not be identical. Equal values may be shown once. Records with an inconclusive call do not appear. Where a structure was tested more than once in an assay, its records may differ in their call. Calls of active or inactive are those of the source. Calls come from the whole dose curve; as a rule, active = well fitted curve in the direction sought with a large enough effect; inconclusive = small, poorly fitted or top-dose-only effect, or another doubt; inactive = no such curve, though single readings can be large; an effect the other way counts as inactive or inconclusive.
Potency is the fitted concentration of half-maximal effect.

For the compound `CN1C2CCC1CC(OC(=O)C(CO)c1ccccc1)C2` (stereo not drawn), the Potency result in [1], in experiment [2], in experiment [3], in [4] and in experiment [5] was “inactive” throughout.
For the compound `CN1CCC(=C2c3ccccc3CC(=O)c3sccc32)CC1`, the Potency entry in experiment [1], in [2], in experiment [4], in [7] and in [8] was “inactive” each time. Also, the Potency in experiment [3] was 9.44 µM (active); in experiment [5] it was 29.9 µM (active). Also, the compound was classed as inactive in experiment [6].
As for `CC(CCc1ccc(O)cc1)NCCc1ccc(O)c(O)c1` (stereo not drawn), the Potency result in experiment [1], in experiment [5], in [7] and in [8] was “inactive” in each case. For the same compound, the Potency is 7.5 µM (active) in experiment [2]; 23.5 µM (active) and 11.9 µM (active) in experiment [3].
As for `CCC1(c2ccccc2)C(=O)NCNC1=O`, the Potency entry in [7] and in experiment [8] was “inactive” throughout.
Take `O=c1c(O)c(-c2ccc(O)c(O)c2)oc2cc(O)cc(O)c12`: the Potency result in experiment [1], in experiment [2], in experiment [3], in experiment [4], in experiment [5] and in [7] was “inactive” in each case.
For the compound `CN1CCN(C2=Nc3cc(Cl)ccc3Nc3ccccc32)CC1`, the Potency result in experiment [1], in experiment [2], in [3], in experiment [4], in experiment [5] and in experiment [7] was “inactive” each time. Besides, the outcome in [6] was inactive.
Take `O=C(c1ccc(F)cc1)C1CCN(CCn2c(=O)[nH]c3ccccc3c2=O)CC1`: the Potency result in experiment [1], in [2], in [3], in [4], in experiment [5] and in [7] was “inactive” each time. Moreover, the Potency result in experiment [8] is “inactive”. Besides, in experiment [6], the compound was called inactive.
Turning to `CCCCc1oc2ccccc2c1C(=O)c1cc(I)c(OCCN(CC)CC)c(I)c1`, the Potency result in [1], in experiment [4], in [5] and in [7] was “inactive” in each case. The Potency in experiment [3] was 13.3 µM (active).
For the compound `COc1cc2nc(N(C)CCCNC(=O)C3CCCO3)nc(N)c2cc1OC` (stereo not drawn), the Potency entry in [1], in experiment [2], in experiment [3], in experiment [4], in experiment [5] and in [7] was “inactive” each time. Moreover, the Potency entry in experiment [8] is “inactive”. For the same compound, the result in [6] was inactive.
Regarding `CC(C)NCC(O)c1ccc(O)c(O)c1` (stereo not drawn), the Potency entry in experiment [1] and in experiment [7] was “inactive” in each case. Besides, the Potency was 8.41 µM (active) in experiment [2]; 7.43 µM (active) and 18.8 µM (active) in [3]; 3.32 µM (active) and 18.8 µM (active) in [5].
For the compound `O=C(CCCN1CCC(O)(c2ccc(Cl)cc2)CC1)c1ccc(F)cc1`, the Potency result in experiment [1], in experiment [2], in experiment [3], in experiment [4], in experiment [5] and in [7] was “inactive” each time. Also, the compound was called inactive in [6].
Consider `CN(Cc1cnc2nc(N)nc(N)c2n1)c1ccc(C(=O)N[C@@H](CCC(=O)O)C(=O)O)cc1`, for which the Potency result in experiment [9], in experiment [3] and in experiment [8] was “inactive” throughout. In experiment [2], the Potency is 10.5 µM (active).
In the case of `CC#C[C@]1(O)CC[C@H]2[C@@H]3CCC4=CC(=O)CCC4=C3[C@@H](c3ccc(N(C)C)cc3)C[C@@]21C`, the Potency entry in [1] and in [7] was “inactive” each time. Besides, the Potency result in experiment [2] is “inactive and 105 nM (active)”; in experiment [3], 21.1 µM (active) and 93.5 nM (active); in [4], 2.96 µM (active).
Regarding `CS(=O)(=O)CCNCc1ccc(-c2ccc3ncnc(Nc4ccc(OCc5cccc(F)c5)c(Cl)c4)c3c2)o1`, the Potency entry in [1], in experiment [2], in experiment [4] and in experiment [7] was “inactive” throughout. Further, the Potency in experiment [3] was 11.9 µM (active); in experiment [5], “inactive and 16.8 µM (active)”.
For `OCCN(CCO)c1nc(N2CCCCC2)c2nc(N(CCO)CCO)nc(N3CCCCC3)c2n1`, the Potency entry in experiment [1], in experiment [2], in experiment [4], in [5], in experiment [7] and in experiment [8] was “inactive” each time. Moreover, the compound was called inactive in experiment [6].
With `CC(COc1ccccc1)N(CCCl)Cc1ccccc1` (stereo not drawn), the Potency entry in [7] and in [8] was “inactive” each time.
Take `O=C(c1ccc(OCCN2CCCCC2)cc1)c1c(-c2ccc(O)cc2)sc2cc(O)ccc12`: the Potency result in [1], in experiment [2], in [4], in experiment [5], in experiment [7] and in experiment [8] was “inactive” each time. Further, the Potency in experiment [3] is 15 µM (active).
Turning to `COC(=O)Nc1nc2ccc(C(=O)c3cccs3)cc2[nH]1`, the Potency in experiment [1] is 148 nM (active) and 266 nM (active); in [4], 0.0235 µM (active); in experiment [7] it was 1 µM (active).
Regarding `Cn1c(=O)c2[nH]cnc2n(C)c1=O`, the Potency entry in experiment [7] is “inactive”.
As for `Fc1ccc([C@@H]2CCNC[C@H]2COc2ccc3c(c2)OCO3)cc1`, the Potency entry in [1], in experiment [2], in [3], in experiment [4], in experiment [5] and in [7] was “inactive” throughout.
For the compound `Cc1cnc(C(=O)NCCc2ccc(S(=O)(=O)NC(=O)NC3CCCCC3)cc2)cn1`, the Potency result in experiment [1], in [2], in [3], in experiment [4], in [5] and in [7] was “inactive” each time. Moreover, in experiment [8], the Potency entry was “inactive”.
Turning to `CCOC(=O)c1ncn2c1CN(C)C(=O)c1cc(F)ccc1-2`, the Potency result in [7] and in experiment [8] was “inactive” in each case.
Consider `Cc1cn([C@H]2C[C@H](N=[N+]=[N-])[C@@H](CO)O2)c(=O)[nH]c1=O`, for which the Potency result in [7] and in experiment [8] was “inactive” each time.
In the case of `CC12CC3CC(C)(C1)CC(N)(C3)C2`, the Potency result in experiment [1], in experiment [2], in [3], in experiment [4] and in [7] was “inactive” in each case. Further, the Potency in experiment [5] was 3.72 µM (active) and inactive.
Regarding `Cn1cnc2c1c(=O)[nH]c(=O)n2C`, the Potency result in experiment [1], in [2], in [3], in [4], in [5] and in experiment [7] was “inactive” in each case. Further, in experiment [8], the Potency result was “inactive”.
On to `NC(=O)NO`, for which the Potency result was “inactive and 2.96 µM (active)” in [1]; “inactive and 372 nM (active)” in experiment [3]; “inactive and 4.69 µM (active)” in experiment [4]. For the same compound, the Potency entry in [2], in experiment [5] and in experiment [7] was “inactive” in each case.
On to `NCCCCCC(=O)O`, for which the Potency entry in [1], in experiment [2], in [3], in experiment [4], in experiment [5] and in experiment [7] was “inactive” in each case. Also, the Potency entry in experiment [8] is “inactive”.
For the compound `O=c1[nH]cc(F)c(=O)[nH]1`, the Potency result in experiment [1], in experiment [2], in [3] and in experiment [8] was “inactive” in each case. For the same compound, in experiment [5], the Potency was 10.5 µM (active).
`COc1nc(C)nc(Cl)c1NC1=NCCN1`: the Potency entry in experiment [1], in [2], in [3], in experiment [4], in experiment [5] and in experiment [7] was “inactive” throughout.
Take `Nc1nc2c(ncn2COC(CO)CO)c(=O)[nH]1`: the Potency entry is “inactive and 20.9 µM (active)” in experiment [1]; “inactive and 7.43 µM (active)” in experiment [3]; “inactive and 18.7 µM (active)” in [4]. Besides, the Potency result in experiment [2], in [5] and in experiment [7] was “inactive” each time.
With `O=C(C1CCCCC1)N1CC(=O)N2CCc3ccccc3C2C1` (stereo not drawn), the Potency result in experiment [7] and in [8] was “inactive” each time.
In the case of `COc1ccccc1N1CCN(CC(O)COc2cccc3ccccc23)CC1` (stereo not drawn), the Potency entry in experiment [1], in [2], in experiment [3], in experiment [4] and in [5] was “inactive” in each case. Besides, the Potency in experiment [7] was 8.91 µM (active).
For the compound `O=C(Nc1ccc([N+](=O)[O-])cc1Cl)c1cc(Cl)ccc1O`, the Potency is 3.26 µM (active) in experiment [4], 4.61 µM (active) in experiment [5] and 2.51 µM (active) in experiment [7].
